30 molecules from PubChem BioAssay (NCATS) can be followed below.

The structures appear in SMILES notation. Calls of active or inactive are those of the source. Calls follow the shape of the full dose curve.

What all share (assay): Confirmatory Screen for Target Class Profiling of Small Molecule Inhibitors of Methyltransferases (AID 1745852); as to activity change, negative = inhibition: % is scaled to controls: 0 for no effect and ±100 for the full control effect
For assay [1], the target named is Catechol O-methyltransferase (Homo sapiens) (UniProt P21964). The note with it: MTase-Glo luminescence, SAH detection, recombinant enzyme; measured here: COMT max response; stronger effect = lower value.
Sequence of Catechol O-methyltransferase (Homo sapiens) (P21964 whole entry, looked up): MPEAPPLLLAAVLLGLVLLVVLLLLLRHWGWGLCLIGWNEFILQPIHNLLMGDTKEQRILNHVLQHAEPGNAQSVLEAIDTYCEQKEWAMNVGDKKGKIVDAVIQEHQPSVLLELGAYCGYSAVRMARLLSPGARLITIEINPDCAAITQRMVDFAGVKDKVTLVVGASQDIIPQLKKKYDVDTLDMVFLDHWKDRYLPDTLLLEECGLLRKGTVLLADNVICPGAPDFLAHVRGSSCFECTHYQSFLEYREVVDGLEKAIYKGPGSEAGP
Assay [2] addresses Guanidinoacetate N-methyltransferase (Homo sapiens) (UniProt Q14353). The note with it: MTase-Glo luminescence, SAH detection, recombinant enzyme; activity change, negative = inhibition: at 57.3 µM (top of the series) unless noted; series mostly up to 57.3 µM.
Assay [3] has as its target Nicotinamide N-methyltransferase (Homo sapiens) (UniProt P40261). To be noted: MTase-Glo luminescence, SAH detection, recombinant enzyme; measured here: NNMT max response; stronger effect = lower value.
Assay [4] deals with Phenylethanolamine N-methyltransferase (Homo sapiens) (UniProt P11086). To be noted: MTase-Glo luminescence, SAH detection, recombinant enzyme; measured here: PNMT max response; stronger effect = lower value.
Sequence of Phenylethanolamine N-methyltransferase (Homo sapiens) (P11086 whole entry, looked up): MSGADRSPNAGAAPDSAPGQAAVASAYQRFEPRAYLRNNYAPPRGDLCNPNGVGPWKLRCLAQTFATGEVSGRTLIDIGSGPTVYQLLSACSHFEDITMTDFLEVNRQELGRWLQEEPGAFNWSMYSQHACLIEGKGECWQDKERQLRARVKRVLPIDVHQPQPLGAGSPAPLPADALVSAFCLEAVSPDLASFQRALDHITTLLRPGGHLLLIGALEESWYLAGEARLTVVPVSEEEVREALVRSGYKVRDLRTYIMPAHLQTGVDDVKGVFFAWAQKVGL
Potency is read from the fitted curve at half-maximal effect.

Sequence of Nicotinamide N-methyltransferase (Homo sapiens) (P40261 whole entry, looked up): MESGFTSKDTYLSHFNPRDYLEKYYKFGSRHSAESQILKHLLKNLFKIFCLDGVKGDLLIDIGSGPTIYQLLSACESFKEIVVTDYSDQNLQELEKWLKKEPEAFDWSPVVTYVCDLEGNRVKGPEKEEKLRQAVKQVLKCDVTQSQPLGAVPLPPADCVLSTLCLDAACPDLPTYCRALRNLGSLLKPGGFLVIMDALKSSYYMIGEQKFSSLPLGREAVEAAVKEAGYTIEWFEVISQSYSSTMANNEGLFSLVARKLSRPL

For the molecule `O=C(NCc1ccc2c(c1)OCO2)c1sc(=S)n2c1[nH]c(=O)c1ccccc12`, the activity is -46.4% in assay [1], -20.7% in assay [3] and -48.8% in assay [4]. Further, the Potency in assay [2] is 27.1 µM (active).
In the case of `COc1ccccc1-c1[nH]nc2ncc(C(=O)NCC3CC3)nc12`, the activity is -33.3% in assay [1], -16.5% in assay [3] and -40.5% in assay [4]. Also, in assay [2], the activity change, negative = inhibition is -13.8% [at 85.7 µM].
The matching figures for `COc1ccc(S(=O)(=O)NC[C@H]2Cn3c(-c4ccc(Cl)cc4)cnc3CO2)cc1`: -8.66%, -23.7%, -17.1% and -2.1% [at 85.7 µM].
The matching figures for `COc1cccc(NC(=O)Cn2c(=O)oc3cc(S(=O)(=O)N4CCCC4)ccc32)c1`: 3.1%, 4.37%, -58.7% and 0.138%.
The matching figures for `COc1ccc2c(c1)C(CN1CCN(c3ccc4oc(C(=O)O)cc4c3Cl)CC1)=CC(C)(C)CO2`: -4.38%, -9.6%, 3.5% and 0.273%.
Consider `CN1CCN(c2ncnc3sc4c(c23)CCNC4)CC1`, for which the results for the activity in assay [1], in assay [3] and in assay [4] were -1.43%, -71.2% and -15%, respectively. In assay [2], the activity change, negative = inhibition was 0.536%.
The matching figures for `Cc1noc2c(NC3CCN(C)CC3)cc(-c3cccs3)nc12`: 7.59%, 0.3%, -6.76% and 13.7% [at 85.7 µM].
As to `O=C(NCc1ccc2c(c1)OCO2)c1sc(=S)n2c1[nH]c(=O)c1ccc(Cl)cc12`, the activity in assay [1] is -88.3%; in assay [3] it was -87.4%; in assay [4] it was -92.6%. In addition, the Potency in assay [2] was 24.1 µM (active).
With `CC(C)CCNC(=O)c1ccc2c(=O)[nH]c3c(C(=O)NC(C)C)sc(=S)n3c2c1`, the figures for the activity in assay [1], in assay [3] and in assay [4] were -37.8%, -37.9% and -33.6%, respectively. The Potency in assay [2] is 27.1 µM (active).
For the molecule `COc1ccc(OCc2cc(C(=O)NC(CO)C(C)C)no2)c2ccccc12` (stereo not given), the activity in assay [1] stood at 3.87%; in assay [3] it was 5.13%; in assay [4], 0.331%. Moreover, the activity change, negative = inhibition in assay [2] was 1.38%.
On the same counts, the results for `CN(CCCNC(=O)CCc1nnc2n(Cc3ccccc3)c(=O)c3ccccc3n12)Cc1ccccc1` are 1.61%, -7.26%, -2.41% and 0%.
Take `OC1(Cn2ccnc2)CCN(Cc2ccccc2Cn2cccn2)CC1`: the activity in assay [1] came to 3.04%; in assay [3], 4.14%; in assay [4], 5.79%. Besides, in assay [2], the activity change, negative = inhibition turned out to be 3.7%.
On the same counts, the results for `CCN1CCN(c2nc3c(S(=O)(=O)c4ccc(Br)cc4)nnn3c3ccccc23)CC1` are 1.75%, -1.61%, -3.25% and 2.08%.
On the same counts, the results for `O=C(CCCc1nnc2n3nc(-c4ccccc4)nc3c3ccccc3n12)NCCCN1CCCCC1` are -1.71%, 2.5%, 0.451% and 0%.
The matching figures for `Cn1ncc2c(N3CCN(S(N)(=O)=O)CC3)nc(C3CCCC3)nc21`: -8.84%, -39.7%, -18% and -4.64%.
For the molecule `CCn1cc(CN2CCN(C(=O)c3cccs3)CC2)ccc1=O`, the activity was 0.352% in assay [1], -1.21% in assay [3] and -6.54% in assay [4]. In assay [2], the activity change, negative = inhibition was -2.5%.
`O=C(CCc1nnc2n(Cc3ccccc3Cl)c(=O)c3ccccc3n12)N1CCC(N2CCCCC2)CC1`: the activity in assay [1] was 0%; in assay [3], -1.92%; in assay [4] it was 0%. Moreover, the activity change, negative = inhibition in assay [2] was 0.582%.
`O=C1c2ccccc2C(=O)c2cc(S(=O)(=O)Nc3ccc(Br)cc3)ccc21`: the activity in assay [1] was 0.0189%; in assay [3], -13.8%; in assay [4], -18.5%. Besides, in assay [2], the activity change, negative = inhibition was -0.0818%.
Take `Cc1ccc(C2Nc3c(ccc(C(=O)O)c3C)C3C=CCC32)cc1` (stereo not given): the figures for the activity in assay [1], in assay [3] and in assay [4] were -3.41%, -1.48% and -1.34%, respectively. For the same molecule, the Potency result in assay [2] is “inactive”.
`Cc1nc2c3ccccc3n3c(CCCC(=O)NCCCN(C)Cc4ccccc4)nnc3n2n1`: the activity in assay [1] is -2.29%; in assay [3], -3.81%; in assay [4] it was -3.01%. Further, the activity change, negative = inhibition in assay [2] was determined as 0%.
The matching figures for `CCN(CC)CCNC(=O)CCc1nnc2n(Cc3ccc(C)cc3)c(=O)c3ccccc3n12`: -5.02%, -14.5%, 0.867% and -3.03%.
For `O=C(Nc1ccccc1)c1cnc2c(c1)N(C(=O)Cc1ccc(O)cc1)CCC2`, the activity is -2.13% in assay [1], -4.08% in assay [3] and -3.63% in assay [4]. Besides, the activity change, negative = inhibition in assay [2] was -4.86% [at 85.7 µM].
The matching figures for `CC1CCCC(NC(=O)C2(C)Cn3c(cc4occc43)C(=O)N2Cc2ccco2)C1C` (stereo not given): -10.3%, -20.3%, -11.1% and -6.55%.
In the case of `Cc1cccc(N2CCN(C(=O)CCc3nnc4n(CC(C)C)c(=O)c5ccccc5n34)CC2)c1C`, the activity in assay [1] is 4.82%; in assay [3], -69.8%; in assay [4], 4.08%. Besides, in assay [2], the activity change, negative = inhibition was found to be 2.51%.
Regarding `COCCNc1cc(-c2noc([C@@H]3CCCN3CC(C)C)n2)ccn1`, the activity in assay [1] was 3.05%; in assay [3] it was -4.35%; in assay [4] it was 2.32%. For the same molecule, the activity change, negative = inhibition in assay [2] came out at 1.02% [at 85.7 µM].
The matching figures for `CC(=O)Nc1cccc(-c2cc3c(cn2)CN(Cc2ccccc2)CCN3)c1`: -2.16%, -13%, -14.8% and 0.249% [at 85.7 µM].
Consider `Cn1c(=O)c2ccnn2c2ccc(C(=O)NCC3CCN(Cc4ccccc4F)CC3)cc21`, for which the activity was 3.91% in assay [1], -38.8% in assay [3] and 2.1% in assay [4]. In assay [2], the activity change, negative = inhibition was determined as 6.11%.
The matching figures for `O=C(CCc1nnc2n(Cc3ccc(Cl)cc3)c(=O)c3ccccc3n12)NCCN1CCCC1`: 4.15%, -12.3%, 0% and 1.71%.
For the molecule `CC(C)NC(=O)c1ccccc1OCC1CCCN(Cc2cn(C)c3ccccc23)C1` (stereo not given), the activity in assay [1] amounted to 8.45%; in assay [3] it was 4.67%; in assay [4], 10.4%. Moreover, in assay [2], the activity change, negative = inhibition worked out at 14.4%.
Consider `Cn1c(=O)n(C)c2cc(S(=O)(=O)N3CCN(C4CCCCC4)CC3)c(Cl)cc21`, for which the activity is -1.77% in assay [1], -10.5% in assay [3] and -13.7% in assay [4]. In assay [2], the activity change, negative = inhibition came out at 2.61%.
